EBNA-1 inhibitor: blocks EBNA-1 binding to DNA; 300,000 compounds, 0.34% hits; inhibition, % at 14.8 µM; EBNA-1 DNA binding, fluorescence polarization; in the data active = inhibition above about 28%
LYPLA1 counter: counter-screen for PME1 inhibitors: inhibitors of human LYPLA1 | 320,000 compounds, 0.16% hits | recombinant LYPLA1, FP-Rh probe fluorescence polarization | inhibition, % at 5.9 µM | O75608 | AID 2174;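 active = inhibition above the mean of all tested compounds plus 3 SD, set per campaign, cut at about 14% in these data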;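 note: inhibitors block serine hydrolase probe labeling of LYPLA1 so polarization falls; 0% = enzyme with DMSO and 100% = wells lacking LYPLA1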
Target sequence (O75608 whole entry, looked up): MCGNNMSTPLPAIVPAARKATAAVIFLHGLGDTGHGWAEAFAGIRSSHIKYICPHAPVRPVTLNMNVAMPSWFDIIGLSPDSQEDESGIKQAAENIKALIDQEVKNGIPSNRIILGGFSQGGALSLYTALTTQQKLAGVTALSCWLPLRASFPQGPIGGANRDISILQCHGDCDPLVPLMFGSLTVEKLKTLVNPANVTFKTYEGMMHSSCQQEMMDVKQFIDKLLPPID
GSTO1 counter: blocks human GSTO1 in RBBP9 counter-screen; 300,000 compounds, 1.1% hits; recombinant GSTO1, activity-based probe fluorescence polarization; inhibition, % at 5.96 µM; AID 1974; P78417;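 active = inhibition above the campaign mean inhibition plus 3 SD, cut at about 35% in these data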;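 note: 0% = GSTO1-1 with DMSO and 100% = wells lacking GSTO1-1 enzyme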
Target sequence (P78417 whole entry, looked up): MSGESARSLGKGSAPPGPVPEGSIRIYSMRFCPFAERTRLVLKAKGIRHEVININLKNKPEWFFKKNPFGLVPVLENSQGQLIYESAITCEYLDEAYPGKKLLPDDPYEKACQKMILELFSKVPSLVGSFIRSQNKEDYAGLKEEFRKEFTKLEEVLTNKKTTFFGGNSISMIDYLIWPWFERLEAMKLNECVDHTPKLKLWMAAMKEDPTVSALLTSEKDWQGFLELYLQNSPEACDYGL
LYPLA2 inh: LYPLA2 (human) inhibition in PME1 counter-screen; O95372; recombinant LYPLA2, FP-Rh probe fluorescence polarization; inhibition, % at 5.9 µM; 320,000 compounds, 0.38% hits; AID 2177;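 active = inhibition above the screen-wide mean plus 3 SD, limit set per campaign, cut at about 26% in these data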;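 note: 0% = LYPLA2 with DMSO and 100% = wells lacking LYPLA2 enzyme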
PAD4 inh: blocks human protein arginine deiminase 4 | inhibition, % at 6.36 µM | 330,000 compounds, 0.41% hits | AID 485272 | Q9UM07 | recombinant PAD4, RCA probe fluorescence polarization;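 active = percent inhibition above a cutoff equal to the mean of all tested compounds plus 3 SD, cut at about 15% in these data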;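 note: 0% = PAD4 with RCA probe and DMSO and 100% = probe without PAD4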
ZTA counter: ZTA (EBV) inhibition in EBNA-1 counter-screen. P03206. ZTA-DNA binding, fluorescence polarization. inhibition, % at 11 µM. 320,000 compounds, 0.15% hits; in the data active = inhibition above about 33%
GSTO1 confirm: GSTO1 (human) inhibition, confirmation | shares compounds with GSTO1 counter | inhibition, % at 5.96 µM | recombinant GSTO1, probe fluorescence polarization | AID 2176 | 2,400 compounds, 54% hits;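 active = inhibition above the primary screen's cutoff, its mean inhibition plus 3 SD, cut at about 35% in these data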;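 note: loss of polarization as inhibitors block binding of rhodamine sulfonate ester activity probe; 0% = GSTO1 with DMSO and 100% = wells lacking GSTO1 enzyme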
GSTO1 ABPP inh: inhibitors of recombinant human GSTO1. shares compounds with GSTO1 counter. gel ABPP SE-Rh probe fluorescence. 130 compounds, 30% hits. AID 463110. inhibition, % at 1 µM;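 active = inhibition of the enzyme GSTO1 above about 75%, limit read from the data; inactive = inhibition below that limit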
An asterisk follows results filed as active; · = no result given; + = active, no number. The list is not random: actives were taken first. Their share in the collection is about 1.7%.

SMILES | EBNA-1 inhibitor | LYPLA1 counter | GSTO1 counter | LYPLA2 inh | PAD4 inh | ZTA counter | GSTO1 confirm | others
COc1ccc(CC(=O)Nc2sc3c(c2C(N)=O)CCCC3)cc1 | -12 | 2 | 4 | -1 | -2 | -4 | ·
O=C1C(=O)c2ccccc2C(O)=C1CCCCl | 2 | 2 | 68* | 7 | 3 | -5 | 73*
CC1CCC2C(=O)N(c3cccc(C(=O)Nc4ccccc4Cl)c3)C(=O)C2C1 (stereo not drawn) | -1 | -2 | -3 | 8 | -5 | 0 | ·
COC(=O)c1ccccc1NC(=O)C1CCN(S(=O)(=O)c2cc(C)ccc2OC)CC1 | -1 | 0 | 74* | 5 | -5 | 14 | 1
CC1CN(Cc2c(O)ccc3c2oc(=O)c2ccccc23)CC(C)O1 (stereo not drawn) | 0 | 1 | 42* | 4 | -6 | -15 | 46*
COc1ccc(/C=N/NC(=O)c2c(C)nc3ccccn23)cc1[N+](=O)[O-] | -5 | 1 | -8 | -5 | 1 | -1 | ·
COc1ccc(OC)c(S(=O)(=O)Nc2ccc(O)c3ccccc23)c1 | -13 | 1 | 60* | 7 | -2 | 7 | 8
COC(=O)CCC(=O)OC1(C)C(=O)C2=CN(Cc3ccc(OC)cc3)C(c3ccc(OC)cc3)=CC2=C(Br)C1=O (stereo not drawn) | 3 | -3 | 38* | -2 | -13 | -2 | 39*
Cc1ccc(N(CC2CO2)S(=O)(=O)c2ccc([N+](=O)[O-])cc2)cc1 (stereo not drawn) | -6 | 2 | 88* | 1 | 2 | -6 | 85* | GSTO1 ABPP inh=45
CC(=O)N(C1=C(N)C(=O)c2ccccc2C1=O)c1ccccc1 | -10 | 2 | 59* | 4 | 1 | 9 | 27
Cc1ccc(S(=O)(=O)N(CC(O)CN2CCOCC2)c2cc(Cl)ccc2Cl)cc1 (stereo not drawn) | 2 | 4 | 6 | -4 | -8 | -3 | ·
C=CCN=c1scc(C)n1/N=C/c1ccc(O)c(O)c1 | 1 | -6 | 95* | -6 | -4 | 10 | 9
Nc1c(C(=O)Nc2ccc3c(c2)OCCO3)nnn1Cc1ccc(Cl)cc1 | 12 | -2 | 10 | 4 | 0 | 14 | ·
CC(C)[C@H](N)C(=O)NC[C@H]1CC[C@H](C(=O)N[C@@H](Cc2ccccc2)C(=O)O)CC1 | -8 | 2 | -3 | 4 | -2 | -16 | ·
COc1ccc(N(Cc2cc(=O)[nH]c3ccccc23)C(=O)CCl)cc1 | -11 | -4 | 79* | -6 | 6 | -4 | 95* | GSTO1 ABPP inh=44
COC(=O)c1ccc(NS(=O)(=O)c2ccc(S(=O)(=O)N3CCOCC3)cc2)cc1 | · | · | · | · | 1 | · | ·
CCC(CO)Oc1cc(NC(=O)Cc2ccccc2)c2ncn(C(C)C)c2c1 (stereo not drawn) | · | · | · | · | 0 | · | ·
O=C(NC1CCS(=O)(=O)C1)c1ccc2c(c1)OCO2 (stereo not drawn) | 3 | 0 | 3 | 0 | 2 | 1 | ·
COc1cc(/C=C2\SC(N)=NC2=O)cc(Br)c1O | -3 | -4 | 61* | 0 | -6 | -10 | 66*
Cc1ccc(S(=O)(=O)N(C)c2ccc3c(ncn3C)c2[N+](=O)[O-])cc1 | 3 | -3 | -5 | -8 | -1 | -23 | ·
Cc1cc(C)c2c(c1)NC(C(=O)O)C1CC=CC21 (stereo not drawn) | -3 | -1 | 18 | 6 | -2 | 11 | ·
O=c1cc(-c2ccc(O)c(O)c2)oc2cc(O)cc(O)c12 | -5 | -18 | 50* | -25 | 1 | 10 | 47*
Cc1cc(C(C)(C)C)cc(C)c1CCNC(=O)c1ccc[n+]([O-])c1 | -3 | -4 | 9 | -6 | -1 | 4 | ·
Cc1ccc(NC(=O)c2cc(CC(C)C)nc3ccccc23)cc1 | 4 | 3 | 42* | 10 | -3 | 6 | 4
CC(=O)c1cccc(NC(=O)CN2CCc3cc4c(cc3C2C)OCCCO4)c1 (stereo not drawn) | -1 | -2 | 1 | 3 | 1 | -3 | ·
SMILES | EBNA-1 inhibitor | LYPLA1 counter | GSTO1 counter | LYPLA2 inh | PAD4 inh | ZTA counter | GSTO1 confirm | others
CC(=O)C(=Nc1ccccc1Cl)NNc1ccc(Cl)cc1 | -12 | 1 | 40* | 5 | -2 | -7 | 10
CCOC(=O)c1cc(C)sc1NC(=O)CSc1nnnn1C | -9 | 1 | 1 | -2 | 2 | -4 | ·
COc1ccc(NS(=O)(=O)c2cccc(C(=O)NNC(=O)c3ccccc3O)c2)cc1 | 0 | -3 | 47* | -3 | 3 | 14 | 9
Cc1cccc(C(=O)N2CCCC(N3CCN(Cc4ccc5c(c4)OCO5)CC3)C2)n1 (stereo not drawn) | -9 | -2 | -4 | -6 | -1 | 0 | ·
Cc1nn(CCCC(=O)NCc2ccco2)c(=O)c2nn(-c3ccccc3)c(C)c12 | 6 | -2 | 5 | 4 | -4 | 12 | ·
Cc1ccc(C2=NOC(C)(c3nnc(Cc4ccccc4)o3)C2)cc1 (stereo not drawn) | 3 | -1 | 8 | 6 | -1 | 13 | ·
CCCN1C=CC(=C/C=C(\C#N)C(=O)OCC)C=C1 | -1 | 0 | 7 | -3 | -1 | -11 | ·
NC(=O)c1nn(-c2ccccc2)nc1NC(=O)CN1CCCC1 | 6 | 3 | 0 | 1 | -1 | -5 | ·
CCCCn1c(N)c(N(CC(C)C)C(=O)c2cc(C)oc2C)c(=O)[nH]c1=O | 7 | 3 | -2 | 2 | 2 | 10 | ·
CN(C)c1ccc(N2CN=C3SCC(=O)N3C2)cc1 | + | -1 | 72* | 5 | 12 | + | 4
Cc1oc2c(O)c(O)ccc2c(=O)c1-c1cnn(-c2ccccc2)c1 | 1 | -11 | 59* | 1 | 7 | -5 | 23
COc1cc(NC(=S)NC(=O)c2ccc(C(C)(C)C)cc2)ccc1NC(=O)c1cccs1 | -10 | -1 | -1 | 9 | 0 | 17 | ·
CCN1C(=O)C2(C(C#N)=C(N)Oc3c2c(C)nn3-c2ccccc2)c2ccccc21 (stereo not drawn) | -14 | -2 | 39* | 1 | -4 | 3 | 10
O=C(O)c1ccc(N=Nc2c(O)ccc3ncccc23)cc1 | 2 | -4 | 60* | -1 | -8 | 1 | 41*
CC1Oc2ccccc2N(CC(=O)N2CCCC2)C1=O (stereo not drawn) | -2 | 1 | 11 | 0 | -2 | 10 | ·
NS(=O)(=O)c1ccc(CCNC(=O)c2ccc([N+](=O)[O-])s2)cc1 | -1 | -1 | 50* | -1 | -16 | -10 | 7
COc1ccc(CCn2c(NN)nc3c2c(=O)[nH]c(=O)n3C)cc1 | -3 | -3 | 41* | 0 | -4 | 7 | 8
COc1ccc(CCNC(=O)CCOc2ccc(C)cc2)cc1OC | 8 | 2 | 4 | 2 | 7 | 2 | ·
O=C(Nc1cc(Cl)ccc1-n1cncn1)C1CC1 | 9 | 3 | -5 | 11 | 1 | 10 | ·
